# Assay results: the supplement of paper PMC6555819
# Legend:
# Assay in all cases: PBM binding z-score (relative to random genomic background probes); higher = stronger binding; sequences stand for … in GC…GCGATTGACAGCGTAGAATGAAGG
# [1] = test system: FXR:RXRa (NR concentration 270 nM, RXRa partner concentration 90 nM)
# Method in brief: (§1)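 Ligand-free nuclear receptor dimers were applied to custom Agilent 4×180K protein-binding microarrays whose double-stranded probes carried direct-repeat seeds, single-nucleotide variants, half-site ablations and random human genomic background sequences in 34-nt variable regions. Incubation lasted 1 h. Binding z-scores were computed against the random background probes from regression-normalized fluorescence.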
# [2] = test system: LXRa:RXRa (NR concentration 270 nM, RXRa partner concentration 90 nM)
# Method in brief: as §1
# [3] = test system: LXRa homodimer (NR concentration 270 nM)
# Method in brief: as §1
# [4] = test system: LXRb:RXRa (NR concentration 270 nM, RXRa partner concentration 90 nM)
# Method in brief: as §1
# [5] = test system: LXRb homodimer (NR concentration 270 nM)
# Method in brief: as §1
# [6] = test system: PPARa:RXRa (NR concentration 270 nM, RXRa partner concentration 90 nM)
# Method in brief: as §1
# [7] = test system: PPARg:RXRa (NR concentration 180 nM, RXRa partner concentration 90 nM)
# Method in brief: as §1
# [8] = test system: PPARg:RXRa 270nM:90nM, anti-RXR (NR concentration 270 nM, RXRa partner concentration 90 nM)
# Method in brief: as §1
# [9] = test system: PPARg:RXRa 30nM:10nM, anti-RXR (NR concentration 30 nM, RXRa partner concentration 10 nM)
# Method in brief: as §1
# [10] = test system: PPARg:RXRa 90nM:30nM, anti-RXR (NR concentration 90 nM, RXRa partner concentration 30 nM)
# Method in brief: as §1
# [11] = test system: PPARg:RXRa DBDmut IVT, anti-RXR (DBD mutation: RXRa K156A/R161A, NR concentration 270 nM, RXRa partner concentration 90 nM)
# Method in brief: as §1
# [12] = test system: PPARg:RXRa IVT, anti-PPARg (NR concentration 270 nM, RXRa partner concentration 90 nM)
# Method in brief: as §1
# [13] = test system: PPARg DBDmut:RXRa IVT, anti-PPARg (DBD mutation: PPARg1 K132A/R137A, NR concentration 270 nM, RXRa partner concentration 90 nM)
# Method in brief: as §1
# [14] = test system: PPARg DBDmut IVT, anti-PPARg (DBD mutation: PPARg1 K132A/R137A, NR concentration 270 nM)
# Method in brief: as §1
# [15] = test system: PPARg homodimer (NR concentration 180 nM)
# Method in brief: as §1
# [16] = test system: PXR:RXRa (NR concentration 270 nM, RXRa partner concentration 90 nM)
# Method in brief: as §1
# [17] = test system: PXR homodimer (NR concentration 270 nM)
# Method in brief: as §1
# [18] = test system: RARa:RXR (NR concentration 270 nM, RXRa partner concentration 90 nM)
# Method in brief: as §1
# [19] = test system: RARa homodimer (NR concentration 270 nM)
# Method in brief: as §1
# [20] = test system: RARb:RXRa (NR concentration 270 nM, RXRa partner concentration 90 nM)
# Method in brief: as §1
Sequence,PBM binding z-score [1],PBM binding z-score [2],PBM binding z-score [3],PBM binding z-score [4],PBM binding z-score [5],PBM binding z-score [6],PBM binding z-score [7],PBM binding z-score [8],PBM binding z-score [9],PBM binding z-score [10],PBM binding z-score [11],PBM binding z-score [12],PBM binding z-score [13],PBM binding z-score [14],PBM binding z-score [15],PBM binding z-score [16],PBM binding z-score [17],PBM binding z-score [18],PBM binding z-score [19],PBM binding z-score [20]
GCGACTAGGGCAAAGCAGGTTACCATAAGGTTGG,0.0913,0.121,-0.0293,-0.376,-1.03,1.17,1.63,1.77,-0.187,0.722,4.76,4.23,-0.472,-0.903,0.0824,0.293,-0.481,0.775,-1.2,1.1
ATCGAAAGGTCGACGTGGTGAGTATACACCGTTT,4.21,3.3,0.0877,2.49,0.332,4.08,2.08,2.66,1.01,1.77,0.406,1.46,0.651,0.527,1.02,2.18,0.102,3.07,0.487,3.66
CCGACTAGGGCAAAGGTTACCATACTCAGTACGA,2.31,2.04,0.518,2.49,-0.304,6.31,11.2,8.96,9.02,9.62,5.49,6.42,0.866,0.896,2.04,2.23,-0.079,3.59,0.449,2.85
TTACCAATGTGAAGGTCGTTGATCCCTCTGTAGA,1.87,2.22,0.434,1.74,0.0606,1.3,-0.039,1.1,1.12,0.829,0.314,0.221,-0.143,0.211,0.84,1.37,0.539,1.45,0.451,0.862
CGTCCAGGGTCAGCAGGTCAGTGAAAGCGACGTG,5.44,3.06,-0.214,3.1,-0.458,5.11,4.16,4.41,0.684,2.92,1.76,3.07,-0.496,-0.836,2.79,3.35,0.0152,4.85,0.53,4.69
CATAGTTGGTCAGGAGGTCACACACCGGATATGA,3.73,3.38,1.98,3.28,0.669,4.18,3.64,3.65,1.73,3.1,1.15,3.71,1.32,0.996,3.84,4.52,1.13,5.4,1.99,3.73
ACTAGCAGGCCAACGGTCACTCAAGATTAGTCCG,-0.155,-0.0207,0.0255,-0.508,-0.572,1.37,2.56,3.92,2.08,3.72,1.21,1.38,-0.412,-0.352,0.237,-0.526,-0.588,0.0763,-0.817,1.64
CAGCCTAGGTCAGGGCCAGAATAGGAGGAACGTT,1.68,0.905,-0.589,0.734,-1.02,2.04,1.06,0.725,-0.241,0.0702,1.51,1.55,-0.6,-1.51,0.276,0.146,-0.618,0.927,-0.25,3.49
GGAACGGGGGCAAAGTTGATAGCATCTGTCGACG,3.75,3.32,0.259,4.64,6.22,5.56,9.31,8.52,9.53,9.94,4.07,6.45,10.3,11.6,2.01,3.21,1.78,3.47,0.888,3.27
CCTAGTTGGTCAGGAGGTCACACACCGGATATGA,3.73,3.67,2.08,3.3,0.83,4.11,3.41,3.95,1.75,3.27,1.79,3.68,0.499,0.258,3.9,4.41,1.41,4.76,2.91,3.82
GGAGCGAGGGCAAAGTTGATAGCATCTGTCGACG,0.977,0.574,-0.435,0.182,-0.792,2.54,3.16,4.11,2.37,3.6,0.739,1.35,-0.304,-0.838,-0.183,0.839,-0.0464,1.21,-0.259,2.14
GCTCGGAGGACAAGGTCATAGCTTTGTCCGTAGA,4.1,3.71,0.47,2.77,-0.053,4.08,2.43,3.37,0.472,2.08,0.27,1.58,-0.805,-1.25,1.11,3.46,0.287,3.71,-0.351,3.79
TCTGTTAGTTGATTAGGGCAACCGAAACAGCGGA,0.614,0.576,0.141,0.571,1.9,0.523,0.000964,1.9,3.28,2.74,1.71,1.89,1.51,1.52,1.09,0.57,0.354,0.456,0.969,1.19
ACTCGGAGGAAAAAGGTCAGAGCTACGCCAGTGA,2.49,3,0.501,2.45,-0.26,3.73,2.6,3.2,1.2,2.74,-0.318,1.1,0.319,-0.672,1.74,2.65,0.00836,3.29,1.23,3.88
CCGAGTATGTTATGGGGCATTCAGGCAACGGTGA,0.355,-0.00818,-0.0828,0.322,-0.243,0.665,0.711,1.75,0.316,1.35,0.63,0.892,-0.0498,-0.0954,0.937,0.0662,0.093,0.394,0.535,0.242
GCTATTAGTTGAAATGGCAACCGAATGATTCTCG,-0.365,-0.424,-0.152,-0.394,-0.166,-0.14,0.344,0.398,0.213,0.114,0.598,-0.104,0.641,0.526,0.501,-0.119,0.359,-0.166,0.404,-0.346
GCAGCTAGGTCAGGTTGGTCAGCTAACGGGTACG,1.03,0.422,-0.282,-0.023,-0.983,1.2,0.443,0.714,-0.586,-0.0508,2.64,2.05,-0.736,-1.04,0.817,-0.0764,-0.615,0.573,0.479,3.28
TAGCTTAGGTCAGATCGGGCCAGTATACGCTATA,2,1.41,-0.333,0.69,0.0114,1.96,0.531,0.891,0.0799,0.412,-0.166,0.996,0.561,-0.217,0.322,1.24,-0.17,1.68,-0.0696,3.54
TGGCCTAGGTCAGATCGGGCCAGTATACGCTATA,2.31,0.419,-0.777,0.152,-1.29,1.39,0.44,0.442,-0.693,-0.369,-0.485,1.03,-1.16,-1.38,-0.396,0.928,-0.757,0.548,-1.18,2.85
CCGACTTGGGCAAGGTTACCATAACGCACAGCCA,0.05,0.652,-0.339,0.538,-0.76,0.821,0.77,0.417,-0.317,0.00151,0.0909,0.144,-0.175,-0.816,0.358,0.327,0.162,0.774,0.309,0.889
CCTACTGGGCCCAAGGTCATTGATTCCAATGCTC,2.45,2.46,1.44,2.53,0.0311,3.65,6.53,6.93,5.33,6.47,-0.0484,3.05,-0.816,-1.27,1.42,3.24,1.78,3.17,0.145,2.79
TCTGCTATGTCAGTTGGTCAGCTAACGAGCTGCC,-0.167,-0.237,-1.15,-0.392,-0.0439,-0.108,-0.623,0.446,0.854,0.78,0.621,0.807,-0.394,0.0922,-0.53,-0.0982,-1.36,-0.0374,-1.02,0.481
ATTTCTAGGTAAAGATAGTTCAGTGAATGCAAAT,0.355,4.21,0.857,1.02,0.567,1.39,1.3,1.27,0.883,1.07,4.34,3.44,1.56,1.86,1.56,1.08,1.16,0.625,1.49,0.8
CTTATTAGTTGACCATAAGGGCAACCGAAGCTCG,0.831,0.356,0.185,0.373,0.837,0.629,0.439,0.266,0.208,0.259,0.601,0.869,1.18,1.03,0.708,0.686,0.516,0.781,1.3,1.72
CCAGACAGGTGAAACGTAACTCAGTCTGGTACGC,-0.253,-0.0571,-0.351,-0.105,-0.651,0.658,0.947,0.946,-0.101,0.589,2.48,0.769,-0.823,-0.558,0.378,-0.325,-0.322,0.0493,0.128,0.621
GGATATAGGTAATACAAGGTGAAAGTCCGATTGT,1.08,2.72,0.722,1.12,0.202,2.58,2.63,2.51,0.801,1.87,5.48,5.34,1.29,1.44,1.17,1.02,0.527,2.01,1.8,0.806
TCAGACAGGAGAAGGTAACTCAGGTACGCAGTCG,0.934,1.47,-0.171,0.452,-0.646,0.384,0.666,1.78,3.37,2.69,2.06,-0.153,-0.44,-0.387,0.0505,0.125,-0.21,0.759,0.536,0.225
GCTGCAAGGTCAGGTTGGTCAGCTAACGGGTACG,4.43,2.88,0.0795,2.36,0.0855,3.65,1.36,2.37,0.236,1.42,1.24,1.7,-0.124,-0.859,1.91,2.44,-0.0524,3.02,0.176,4.4
CGAACGAGGGTATGAGTTGATAGCAAATGCCGAT,-0.386,-0.2,-0.268,-0.396,-0.567,-0.124,0.652,0.353,-0.0706,0.292,0.876,0.397,0.137,0.369,-0.383,-0.238,0.0824,-0.307,0.157,0.117
